# High-throughput results as filed in PubChem.
# Nrf2 block: inhibitors of Nrf2 signaling. A549 ARE-Fluc reporter, luciferase luminescence, 18-24 h. Potency, µM (titrated, usually from 46 µM), for the others: top-dose activity change, negative = inhibition, most hits filed as inhibitors. 360,000 tested, 2.1% active. AID 504444; note: % is set by controls: 0 for no effect and ±100 for the full control effect; nearly all actives have a fitted effect of over 60% in size
#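 Reporter: ARE-Fluc in A549. Exposure: 18-24 h, 37 °C, 5% CO2, 5% FBS OPTI-MEM. Readouts: fluorescent cytotoxicity (CellTiter-Fluor), then luminescent Nrf2 signal after BugLite.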
# HepG2 viability: counter-screen for TGF-b inhibitors: cytotoxicity in HepG2 cells | HepG2 CAGA-GFP viability, ATP luminescence, 18 h | Potency, µM (series often up to 46.1 µM), for inactives: at the highest dose activity change, negative = cytotoxicity, hits mostly cytotoxic | 410,000 tested, 0.76% active
#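 HepG2 CAGA-GFP cells (1000/well, DMEM with 1% FBS) received compound, then TGF-beta at 500 pg/mL final, and were incubated 18 hours at 37 degrees C. Viability was read by CellTiter-Glo luminescence. Media-only wells were set as complete cell-killing and DMSO as no toxicity.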
# TGFb inhibitor: blocks TGF-b signaling. HepG2 CAGA-GFP TGF-b/SMAD3 reporter, GFP fluorescence, 18 h; TGF-beta stimulated, 500 pg/mL final. Potency, µM (series often up to 46.1 µM), without a hit: at the highest dose activity, negative = inhibition, hits mostly inhibitors. 410,000 tested, 1.2% active. AID 588855; note: % is set by controls: 0 for no effect and ±100 for the full control effect; nearly all actives have a fitted effect of over 65% in size
#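 HEPG2 CAGA-GFP cells (1000/well, DMEM with 1% FBS) were pre-incubated 2 h at 37 degrees C, given compound by pin tool, then stimulated with TGF-beta at 500 pg/mL final for 18 h before per-cell GFP fluorescence imaging.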
# ATXN viability: reduces viability in counter-screen for ATXN expression inhibitors; S2 cells (HEK-293 line with an ATXN2-luciferase reporter) viability, CellTiter-Fluor protease fluorescence, 24 h; Potency, µM (series often up to 56.7 µM), most hits filed as cytotoxic; 400,000 tested, 0.49% active; AID 651635; note: nearly all actives have a fitted effect of over 40% in size
# A549 viability: A549 cytotoxicity, counter-screen for Nrf2 inhibitors | A549 ARE-Fluc cells, CellTiter-Fluor viability, 18-24 h | Potency, µM (highest dose often 46 µM), inactives show at the top dose activity change, negative = cytotoxicity, actives largely listed as inhibitors | 390,000 tested, 0.16% active; note: % is set by controls: 0 for no effect and ±100 for the full control effect
#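 A549 ARE-Fluc cells in 5% FBS OPTI-MEM, 5000 cells/well, rested 2 h then exposed to compounds in concentration-response for 18-24 h at 37 °C. Viability by CellTiter-Fluor fluorescence (Ex 405/Em 525) after 30 min; luciferase luminescence (BugLite, 15 min, RT) read afterwards.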
# ATXN2 expr inh: ATXN2 expression inhibition | HEK-293 ATXN2-luciferase reporter, luminescence, 24 h | Potency, µM (titrated, usually from 57 µM), without a hit: at the highest dose activity change, negative = inhibition, actives largely listed as inhibitors | 360,000 tested, 0.72% active; note: % is set by controls: 0 for no effect and ±100 for the full control effect; nearly all actives have a fitted effect of over 55% in size
#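 ATXN2-luciferase reporter cells (luciferase flanked by upstream and downstream ATXN2 gene portions) were treated 24 h at 37 °C with compounds at up to 57 uM. SteadyGlo luminescence gave expression; GF-AFC fluorescence gave viability.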
# The depositor's hits bear a star; i = inactive; ? = inconclusive; . = not tested or not shown; ! = not confirmed by another sample; [ ] = dose if it differs, or a comment. Hits are enriched below; roughly 3.8% of the tested compounds scored in any of these assays. Calls come from the whole dose curve; as a rule, active = well fitted curve in the direction sought with a large enough effect; inconclusive = small, poorly fitted or top-dose-only effect, or another doubt; inactive = no such curve, though single readings can be large; an effect the other way counts as inactive or inconclusive. Potency is the fitted concentration of half-maximal effect.
SMILES,Nrf2 block,HepG2 viability,TGFb inhibitor,ATXN viability,A549 viability,ATXN2 expr inh
COc1ccc(N(CC(=O)N2CCN(c3ccc(F)cc3)CC2)S(=O)(=O)c2c(C)nn(C)c2C)cc1,1%,-11%,?,i,1%,-5%
Cc1ccc(S(=O)(=O)Nc2ccc(NC(=O)c3c(F)c(F)c(F)c(F)c3F)cc2)cc1,-38%,-21%,-13%,?,-6%,.
O=[N+]([O-])c1c(NCCO)cc(N2CCC3(CC2)OCCO3)c2nonc12,-18%,0%,-16%,i,9.2µM*,1%
Cc1nc2ccc(C(=O)O)cc2c2c1CC(C)S2 (centres undefined),.,5%,12%,?,-2%,-6%
Cc1ccc(C(C)C)c(OCC(=O)Nc2cc(-c3nc4ccccc4[nH]3)ccc2C)c1,6.5µM*,-48%,.,.,9.2µM*,.
CC(C)(C)c1ccc(Oc2ccc(N)cn2)cc1,18µM*,4%,?,i,-4%,9.5µM*
CC(=O)Nc1cccc(C(=O)Nc2cc(C(F)(F)F)ccc2-n2cncn2)c1,.,-11%,-12%,i,.,.
C=C1CCc2c([nH]c3ccc(OCC(C)C)cc23)C1=O,-6%,2.5µM*,5µM*,?,-1%,?
COC(=O)c1ccc(Cn2c(C)c(C(=O)NCc3ccc(C#N)cc3)sc2=O)o1,.,0%,-10%,i,.,-10%
C=CCC[C@H](Cc1ccc(F)cc1)C(=O)OC[C@@H](Cc1c[nH]c2ccccc12)NC(=O)[C@@H](CC=C)CC(=O)N(CCO)Cc1ccccc1,9.2µM*,-4%,?,16µM*,12µM*,?
CCN(CC)S(=O)(=O)c1cc(NC(=O)COC(=O)c2c(C)noc2C)ccc1C,21µM*,-22%,-13%,i,?,-38%
O=C1N[C@@H](Cc2ccccc2)C(=O)N2[C@@H]3N(S(=O)(=O)c4ccccc4)c4ccccc4[C@]3(Br)C[C@@H]12,-24%,-14%,1%,i,3%,-27%
O=c1c2ccc(Cl)cc2nc(-c2cccc(C(F)(F)F)c2)n1O,23µM*,-50%,?,i,-28%,?
CC(C)(C)CC(C)(C)N=C1Nc2cc(Cl)c(Cl)cc2N[C@]12C[C@H]1CCCC(=O)N3CC[C@@H](C2)[C@@H]13,.,-44%,7.1µM*,.,.,.
CSc1cccc(NC(=S)N(CCCN2CCCC2)Cc2cccn2Cc2ccc(Cl)cc2)c1,?,-175%,?,.,?,14µM*
O=C(Nc1cccc([N+](=O)[O-])c1)Nc1ccc2c(c1)OCCO2,?,6%,-5%,i,-8%,123%
COc1ccccc1-n1c(SCC(=O)Nc2ccc(NC(C)=O)cc2)nc2c([nH]c3ccccc32)c1=O,7%,-39%,0%,i,-5%,20%
Oc1ccc(C[C@@H]2CNC(=S)N2CCCCC2CCCCC2)cc1,-9%,-107%,13µM*,?,-1%,-10%
CCOC(=O)c1ccccc1NC(=O)CSc1nc(N)cc(=O)[nH]1,6%,1%,7%,i,4%,16%
C=CCN1C(=O)/C(=C\C=C2\N(C)c3ccccc3C2(C)C)SC1=S,-12%,1%,20%,?,?,1%
Cc1nc(C)c(-c2csc(Nc3ccc(N)cc3)n2)s1,21µM*,-21%,-11%,i,-20%,.
O=C(NN=Cc1cc(Br)c(O)c(Br)c1)c1ccccc1NS(=O)(=O)c1cccs1,0%,2%,2%,i,13%,-1%
Nc1cc(Cl)ccc1C(=O)OCC(=O)NCC1CCCO1 (centres undefined),25%,5%,2%,i,3%,22%
S=c1nc[nH]c2nc[nH]c12,6%,1.4µM*!,3%,?,-12%,?
CC(CCc1ccccc1)NC(=O)c1ccc(C(=O)NC(C)CCc2ccccc2)cc1 (centres undefined),12µM*,-20%,-7%,?,?,6.3µM*
SMILES,Nrf2 block,HepG2 viability,TGFb inhibitor,ATXN viability,A549 viability,ATXN2 expr inh
Cc1c(NC(=O)/C(C#N)=C/c2ccc(-c3ccc(Cl)cc3)o2)c(=O)n(-c2ccccc2)n1C,?,-38%,?,?,23µM*,?
CCOc1ccc(/C=C/[N+](=O)[O-])c2ccccc12,26µM*,-92%,5µM*,?,?,25µM*
CCc1ccc(OCCNC(=O)c2cc(SC)ccc2Cl)cc1,18µM*,-1%,-1%,i,?,-1%
NC(=S)NN=Cc1nccc2ccccc12,?,-8%,-18%,?,?,?
Cc1ccc2c(c1)N(CC(=O)NCCCN1CCOCC1)C(=O)C(C(C)C)O2 (centres undefined),-1%,-10%,-4%,i,0%,2%
Cc1cc(Br)c2c(c1)/C(=C/C(=O)c1cccs1)C(=O)N2,-7%,-18%,?,?,1%,?
CCC/C=C/c1ccc(CN2C(C)C(=O)N(Cc3cn(Cc4ccco4)nn3)CCS2(=O)=O)cc1 (centres undefined),.,-33%,22µM*,?,.,-29%
CCc1cccc(C)c1Nc1nc2ccccc2n2cnnc12,-21%,5%,?,i,-16%,0%
Cc1ccc2[nH]cc(C(c3ccccc3)c3ccc(Cl)s3)c2c1 (centres undefined),?,11µM*,?,?,-3%,?
C/C(=N\NC(=O)C12CCC(C)(C(=O)O1)C2(C)C)c1ccccc1O (centres undefined),?,-45%,?,i,-3%,28µM*
CC(=O)Nc1ccc(S(=O)(=O)NCCSCc2ccccc2Cl)cc1,10µM*,-18%,?,i,-1%,-25%
CC(C)N(CCCNC(=O)C1CCN(C(=O)c2cc3sccc3n2C)CC1)Cc1ccccc1,0%,-15%,20%,i,-18%,-23%
Cn1c(C(=O)NCc2ccc(F)cc2)cc2cc(S(=O)(=O)N3CCCCC3)ccc21,.,6%,36%,.,6%,.
Cc1[nH]n(-c2ccccc2)c(=O)c1C(=O)c1ccc([N+](=O)[O-])cc1,?,-16%,-15%,?,-9%,-31%
O=C(c1ccccc1)C(I)(I)N1CCOCC1,.,-6%,11%,.,.,.
